Our source for the cytotoxicity call values is the antibiotic and cytotoxicity screens of Wong et al. (2023).

Screen size: about 39,000 compounds; about 3,300 (8.5%) were called active. This is one part of a sample in which actives are shown more often than they occur.

The experiment relates to HepG2. Put plainly: cytotoxicity call (relative viability < 0.9). The following applies: 10 µM.
Consider `C[C@@H]1CCCCO[C@H](CN(C)CC2CCCCC2)[C@@H](C)CN([C@H](C)CO)C(=O)c2cc(NC(=O)Nc3cccc4ccccc34)ccc2O1`, for which the cytotoxicity call was “active”. For `C[C@@H]1CCCCO[C@H](CN(C)Cc2ccc(C(F)(F)F)cc2)[C@H](C)CN([C@H](C)CO)C(=O)c2cc(NS(=O)(=O)c3ccc(Cl)cc3)ccc2O1`, the cytotoxicity call was “active”.

Regarding `C[C@H](CO)N1C[C@H](C)[C@@H](CN(C)Cc2cccc3c2OCCCO3)OCc2cnnn2CCCC1=O`, the cytotoxicity call is “inactive”. For `CN(C)CCOC(c1ccc(Cl)cc1)c1ccccn1.O=C(O)C=CC(=O)O` (configuration not stated), the cytotoxicity call was “inactive”. As for `N=C(N)SC=CC(=O)O`, the cytotoxicity call is “inactive”.

As for `C[C@H]1CN([C@@H](C)CO)C(=O)Cc2cc(NS(=O)(=O)c3ccc(Cl)cc3)ccc2O[C@@H]1CN(C)Cc1ccc(Oc2ccccc2)cc1`, the cytotoxicity call was “active”. The result for `Cc1ccc(S[C@]2(C(=O)NCC(C)C)CC(=O)N(Cc3ccccc3C(F)(F)F)[C@@H]2c2ccc(CO)cc2)cc1` reads “inactive”. The value for `CO[C@H]1CN(C)C(=O)c2cc(NC(=O)Nc3ccccc3)ccc2OC[C@@H](C)N(C(=O)CN(C)C)C[C@H]1C` was “inactive”; that for `CN1C(=O)c2cc(NC(=O)Cc3cccs3)ccc2OC[C@H]2O[C@H](CC(=O)NCCCN3CCOCC3)CC[C@H]21` was “inactive”; that for `C[C@H](CO)N1C[C@H](C)[C@@H](CN(C)C(=O)NC2CCCCC2)OCCCC[C@H](C)Oc2ccc(NC(=O)CCC(F)(F)F)cc2C1=O` was “inactive”. The result for `CCOC(=O)c1snc2c(=O)nc[nH]c12` reads “inactive”. `C[C@H](CO)N1C[C@H](C)[C@H](CN(C)C(=O)CN2CCOCC2)Oc2cc(C#Cc3cccc(F)c3)ccc2S1(=O)=O`: the cytotoxicity call was “inactive”. For `Cc1ccc(S(=O)(=O)N2C[C@@H](O)COC[C@H]3O[C@H](CC(=O)N[C@@H]4CCN(Cc5ccccc5)C4)CC[C@@H]32)cc1`, the cytotoxicity call was “inactive”. As for `CC(=O)Nc1ccc(CC(=O)O)cc1`, the cytotoxicity call was “inactive”. The result for `COc1cc(OC)nc(N=CNO)n1` reads “inactive”; that for `COc1ccc2c3c(n(c2c1)C)[C@@H](CO)N(Cc1cc(cc(c1)OC)OC)C[C@]13CN(C1)C(=O)CN1CCOCC1`, “inactive”; that for `CNC[C@H]1OCCCC[C@@H](C)Oc2ccc(NS(=O)(=O)c3cn(C)cn3)cc2C(=O)N([C@@H](C)CO)C[C@H]1C`, “inactive”. The result for `C[C@@H]1CCCCO[C@H](CN(C)S(=O)(=O)c2cccs2)[C@@H](C)CN([C@@H](C)CO)C(=O)c2cc(NC(=O)Nc3ccc(C(F)(F)F)cc3)ccc2O1` reads “active”; that for `Cl.OC(CCN1CCCCC1)(c1ccccc1)C1CCCCC1` (configuration not stated), “inactive”. The result for `O=C(C[C@H]1C[C@@H]2c3cc(NC(=O)NC4CCCC4)ccc3O[C@@H]2[C@H](CO)O1)NCc1ccc(Oc2ccccc2)cc1` reads “active”; that for `COc1c2occc2cc2ccc(=O)oc12`, “active”.

Turning to `O=C(O)c1cc(O)c(O)c(O)c1`, the cytotoxicity call is “inactive”.

Regarding `COc1cc2nc(N3CCCN(Cc4ccccc4)CC3)nc(Nc3ccc(F)c(Cl)c3)c2cc1OC`, the cytotoxicity call is “active”. In the case of `COc1ccc(NC(=O)Nc2ccc3c(c2)C(=O)N([C@H](C)CO)C[C@@H](C)[C@H](CN(C)Cc2ccccc2)OCCCC[C@@H](C)O3)cc1`, the cytotoxicity call is “active”. The value for `Cc1noc(C)c1NC(=O)Nc1ccc2c(c1)C(=O)N([C@H](C)CO)C[C@@H](C)[C@H](CN(C)Cc1ccc(C(F)(F)F)cc1)O2` was “inactive”. With `C#Cc1ccc([C@@H]2C=C(C(=O)N3CCN(Cc4ccc5c(c4)OCO5)CC3)O[C@H](OCC)[C@H]2CCCO)cc1`, the cytotoxicity call was “inactive”. As for `CO[C@@H]1CN(C)C(=O)c2ccc(NC(=O)c3ccc(F)cc3)cc2OC[C@H](C)N(C(=O)CN(C)C)C[C@@H]1C`, the cytotoxicity call was “inactive”. Regarding `Cc1noc(C)c1S(=O)(=O)Nc1ccc2c(c1)C(=O)N([C@H](C)CO)C[C@@H](C)[C@@H](CN(C)S(=O)(=O)c1cn(C)cn1)OCCCC[C@@H](C)O2`, the cytotoxicity call was “inactive”. The result for `C[C@H](CO)N1C[C@H](C)[C@@H](CN(C)S(=O)(=O)c2ccc(-n3cccn3)cc2)OCc2cn(nn2)CCCC1=O` reads “inactive”; that for `C[C@H]1CN([C@@H](C)CO)C(=O)c2cccc(NC(=O)C3CCOCC3)c2O[C@H]1CN(C)Cc1ccncc1`, “inactive”. Consider `C[C@H](CO)N1C[C@H](C)[C@@H](CN(C)C(=O)Nc2ccc3c(c2)OCO3)Oc2ccc(NC(=O)CCCN(C)C)cc2C1=O`, for which the cytotoxicity call was “inactive”.

For `C[C@@H]1CN([C@H](C)CO)S(=O)(=O)c2ccc(C#Cc3cccnc3)cc2O[C@@H]1CN(C)C(=O)CN(C)C`, the cytotoxicity call is “inactive”. The result for `C[C@H](CO)N1C[C@H](C)[C@@H](CN(C)C(=O)C2CCCCC2)OCCCC[C@H](C)Oc2ccc(NC(=O)CCC(F)(F)F)cc2C1=O` reads “inactive”; that for `COc1ccc(NC(=O)N(C)C[C@@H]2OCCCC[C@@H](C)Oc3ccc(NC(=O)c4ccccc4)cc3C(=O)N([C@@H](C)CO)C[C@@H]2C)cc1`, “inactive”.

As to `C[C@@H]1CN([C@H](C)CO)C(=O)c2cccc(NC(=O)C3CCCCC3)c2O[C@H]1CN(C)Cc1ccc(C(=O)Nc2ccccc2N)cc1`, the cytotoxicity call is “inactive”. Take `O=C(OC[C@H]1O[C@@H](OC(=O)c2cc(O)c(O)c(O)c2)[C@H](OC(=O)c2cc(O)c(O)c(O)c2)[C@@H](OC(=O)c2cc(O)c(O)c(O)c2)[C@@H]1OC(=O)c1cc(O)c(O)c(O)c1)c1cc(O)c(O)c(O)c1`: the cytotoxicity call is “active”. As for `Cc1ccc(S(=O)(=O)Nc2cccc3c2O[C@@H](CN(C)S(=O)(=O)c2ccccc2)[C@H](C)CN([C@@H](C)CO)C3=O)cc1`, the cytotoxicity call is “inactive”. In the case of `O=C(C[C@@H]1CC[C@@H]2[C@H](COC[C@H](O)CN2S(=O)(=O)c2ccc(Cl)cc2)O1)N[C@@H]1CCN(Cc2ccccc2)C1`, the cytotoxicity call is “active”. The result for `C[C@@H]1CN([C@H](C)CO)C(=O)c2cc(NC(=O)Nc3ccc4c(c3)OCO4)ccc2O[C@@H]1CN(C)C(=O)Nc1cccc2ccccc12` reads “inactive”; that for `C[C@@H]1CN([C@H](C)CO)C(=O)Cc2cc(NC(=O)Nc3ccccc3)ccc2O[C@@H]1CN(C)Cc1ccc(-c2ccccc2)cc1`, “active”. Regarding `C[C@@H]1CCCCO[C@H](CN(C)S(=O)(=O)c2ccccc2)[C@H](C)CN([C@@H](C)CO)C(=O)c2cc(NC(=O)CCC(F)(F)F)ccc2O1`, the cytotoxicity call was “inactive”. The result for `COc1ccc(NC(=O)Nc2ccc3c(c2)C(=O)N([C@@H](C)CO)C[C@@H](C)[C@H](CN(C)Cc2ccc(C(F)(F)F)cc2)OCCCC[C@@H](C)O3)cc1` reads “active”; that for `C[C@H]1CN([C@@H](C)CO)C(=O)c2cccc(NC(=O)c3ccc(-c4nccs4)cc3)c2O[C@H]1CN(C)Cc1ccc(C(=O)Nc2ccccc2N)cc1`, “inactive”; that for `C[C@@H]1CN([C@@H](C)CO)C(=O)c2cc(NC(=O)C3CCCCC3)ccc2O[C@@H](C)CCCCO[C@@H]1CN(C)C(=O)Nc1ccc(C(F)(F)F)cc1`, “inactive”. The result for `Cc1noc(C)c1NC(=O)N(C)C[C@@H]1Oc2c(NS(=O)(=O)c3cn(C)cn3)cccc2C(=O)N([C@H](C)CO)C[C@H]1C` reads “inactive”. For `C[C@@H]1CN([C@H](C)CO)C(=O)c2cc(NC(=O)NC3CCCCC3)ccc2O[C@@H](C)CCCCO[C@@H]1CN(C)S(=O)(=O)c1ccc(F)cc1`, the cytotoxicity call is “inactive”. Turning to `C[C@H](CO)N1C[C@H](C)[C@H](CN(C)Cc2ccc(-c3ccccc3)cc2)Oc2ccc(NC(=O)Nc3ccc(C(F)(F)F)cc3)cc2C1=O`, the cytotoxicity call is “active”.

Take `Cc1ccc(S(=O)(=O)N[C@@H](Cc2ccccc2)C(=O)NCCCn2cc(-c3cccc(/C=C/C(=O)NO)c3)nn2)cc1`: the cytotoxicity call was “active”. Take `Cc1noc(C)c1NC(=O)Nc1ccc2c(c1)C(=O)N([C@H](C)CO)C[C@H](C)[C@H](CN(C)Cc1ccccc1)OCCCC[C@H](C)O2`: the cytotoxicity call is “inactive”. The result for `COc1ccc(S(=O)(=O)N(C)C[C@H]2OCCCC[C@H](C)Oc3ccc(NC(=O)Nc4ccccc4)cc3C(=O)N([C@@H](C)CO)C[C@@H]2C)cc1` reads “inactive”; that for `C[C@H]1CN([C@@H](C)CO)C(=O)c2cccc(NC(=O)Nc3ccc4c(c3)OCO4)c2O[C@@H]1CN(C)Cc1ccc(C(=O)Nc2ccccc2N)cc1`, “inactive”; that for `O=C(O)c1csc2ccccc12`, “inactive”. The result for `CC(C)(C)[S@](=O)N1Cc2cc(C(=O)N3CCCCC3)nc(-c3cccc(-c4ccccc4F)c3)c2[C@@H]1CCO` reads “inactive”; that for `Cc1noc(C)c1S(=O)(=O)Nc1ccc2c(c1)C(=O)N([C@H](C)CO)C[C@H](C)[C@@H](CN(C)Cc1ccc(C(=O)O)cc1)O2`, “inactive”; that for `Cc1ccc(S(=O)(=O)Nc2ccc3c(c2)CC(=O)N([C@@H](C)CO)C[C@@H](C)[C@H](CN(C)S(=O)(=O)c2ccc(F)cc2)O3)cc1`, “inactive”. The result for `COc1ccc([C@@H]2CC=CC[C@@H](C)Oc3ccccc3C(=O)N(C)[C@H](Cc3ccccc3)C(=O)N2)c(OC)c1` reads “inactive”; that for `C[C@H]1CN([C@@H](C)CO)C(=O)Cc2cc(NC(=O)CCCCCC(=O)Nc3ccccc3N)ccc2O[C@@H]1CN(C)CC1CCCCC1`, “inactive”; that for `COc1ccc(NC(=O)Nc2ccc3c(c2)CC(=O)N([C@@H](C)CO)C[C@H](C)[C@@H](CN(C)Cc2ccc(C(F)(F)F)cc2)O3)cc1`, “inactive”. With `CCCC#Cc1cnc2c(c1)C(=O)N([C@@H](C)CO)C[C@H](C)[C@H](CN(C)S(=O)(=O)c1cccc(OC)c1)O2`, the cytotoxicity call was “inactive”. Take `COc1cccc(C(=O)Nc2ccc3c(c2)C(=O)N(C)[C@H]2CC[C@H](CC(=O)NCC(F)(F)F)O[C@@H]2CO3)c1`: the cytotoxicity call is “inactive”.
